# Screens from PubChem.
# Efflux pump inh = inhibitors of Candida efflux pumps in yeast, primary screen, S. cerevisiae, Nile Red, multiplex; AID 485275, 2010; 330,000 compounds, 0.44% hits; S. cerevisiae Candida pump triplex; inhibition, % at 10 µM;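 active = plate passing quality check with inhibition over a set limit, or well fluorescence over plate mean plus 4 SD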;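 also: Nile Red retained in pooled yeast measured as flow cytometry median fluorescence; 0% = buffer negative control and 100% = Enniatin B positive control; higher means more Nile Red kept so more efflux inhibition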
# MLLE-PAM2 inh = inhibitors of PABP1 MLLE–PAM2 peptide binding, primary screen, biochemical, fluorescence polarization, FITC-PAM2, GST-MLLE | AID 588489, 2011 | 360,000 compounds, 0.36% hits | inhibition, % at 20 µM; in the data active = inhibition above about 35%, passing the limit was not always enough;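 also: plate controls were DMSO wells with GST-MLLE for no effect and wells lacking GST-MLLE protein for full effect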
# PABP polyA inh = PABP poly(A) RNA binding inhibitors, primary screen, biochemical, fluorescence polarization, uHTS; inhibition, % at 35 µM; 290,000 compounds, 1% hits;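 also: calls also rest on retests at 20 µM and on dose response follow-up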
# UBC9 SUMO inh = inhibitors of in vitro SUMOylation cascade, primary screen, biochemical, HTRF, uHTS; SUMO-conjugating enzyme UBC9 (Homo sapiens), P63279; HTRF SUMOylation assay, SAE1/SAE2 + UBC9; AID 2006, 2009; inhibition, % at 35 µM; 290,000 compounds, 0.36% hits; in the data active = inhibition above about 50%, passing the limit was not always enough
# Target sequence (P63279 whole entry, looked up): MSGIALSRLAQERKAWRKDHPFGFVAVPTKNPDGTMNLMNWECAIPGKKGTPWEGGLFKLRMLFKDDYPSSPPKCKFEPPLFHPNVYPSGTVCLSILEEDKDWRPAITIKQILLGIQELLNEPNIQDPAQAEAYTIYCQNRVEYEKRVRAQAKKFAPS
# ALR H2O2 inh = inhibitors of human ALR sulfhydryl oxidase, primary screen, biochemical, H2O2 detection, HRP-luminol luminescence, single point; FAD-linked sulfhydryl oxidase ALR (Homo sapiens), P55789; purified ALR, DTT oxidation; inhibition, % (test concentration not listed); 290,000 compounds, 3.8% hits; AID 485317, 2010;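 active = mean replicate inhibition above about 79%, with every replicate also reaching it, limit read from the data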
# Target sequence (P55789 whole entry, looked up): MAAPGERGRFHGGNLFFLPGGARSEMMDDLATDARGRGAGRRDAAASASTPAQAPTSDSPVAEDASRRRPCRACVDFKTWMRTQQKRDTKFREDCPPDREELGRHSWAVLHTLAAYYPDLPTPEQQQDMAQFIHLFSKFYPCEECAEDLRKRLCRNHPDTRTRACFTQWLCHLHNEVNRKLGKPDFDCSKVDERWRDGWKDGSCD
# eIF4H FP inh = human eIF4H binding inhibitors, primary screen, translation initiation inhibitor project, biochemical, uHTS, fluorescence polarization. Eukaryotic translation initiation factor 4H (Homo sapiens), Q15056. eIF4H fluorescence polarization binding assay. 290,000 compounds, 0.94% hits. inhibition, % at 35 µM;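 also: calls also rest on retests at 20 µM and on dose response follow-up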
# * marks the source's active call; other numbers are inactive results; ? = inconclusive; . = no result shown; + = active, no number. In the library only some 4.7% were active in any assay of this set; here they are far more common. Unless noted, no rule for the calls is given here.
SMILES,Efflux pump inh,MLLE-PAM2 inh,PABP polyA inh,UBC9 SUMO inh,ALR H2O2 inh,eIF4H FP inh
COc1cc(/C=N/N=C/c2cc(OC)c(O)c(OC)c2)cc(OC)c1O,0,-160,13,-30,98*,1
COC(=O)c1ccccc1NC(=O)COC(=O)Cc1ccc(S(=O)(=O)N2CCOCC2)s1,.,-27,.,.,.,.
CC[n+]1c(/C=C(\C)Nc2ccccc2)sc2ccccc21,0,6,6,-8,89*,-7
CN(C)c1cccc(NC(=O)c2cccc3c(-c4ccc(F)c(F)c4)coc23)c1,.,0,.,.,.,.
O=C(O)c1ccc(NC(=O)C2(c3ccccc3)CCCC2)cc1,0,3,10,5,-3,-7
O=[N+]([O-])c1ccc(NN=CCCc2ccccc2)nc1,.,23,.,.,.,.
NS(=O)(=O)c1ccc(NC(=S)NC(=O)c2ccc(-c3ccccc3)cc2)cc1,0,43*,3,4,-3,2
COc1ccccc1C(=O)N1c2ccccc2Sc2ccccc21,0,-7,-2,22,-10,2
Nc1n[nH]c(N)c1N=Nc1ccc(F)cc1,0,8,12,-14,86*,7
O=C(Oc1ccc(/C=N/n2cnnc2)cc1)c1cccc([N+](=O)[O-])c1,0,28,31,8,-6,5
COc1ccc(N2CCN(CC(O)COc3cc(C)cc(C)c3)CC2)cc1 (stereo unspecified),0,-12,2,-8,69,1
CCN(CC)S(=O)(=O)c1ccc(C(=O)NC(=S)N2CCCCC2C)cc1 (stereo unspecified),.,22,.,.,.,.
Cn1c(SCC(=O)c2cc3ccccc3o2)nnc1-c1ccccc1,0,-56,2,-3,97*,-4
COc1ccc(-n2nc3ccc(N)cc3n2)cc1Cl,0,-8,15*,49,?,55*
CC1Cc2ccccc2N1C(=O)NC1CC(=O)N(c2ccc3c(c2)OCCO3)C1 (stereo unspecified),0,1,-3,5,11,-8
NS(=O)(=O)c1ccc(N=Nc2c(O)c(C(=O)O)cc3ccccc23)cc1,0,-3,2,11,-14,8
C=CC[C@@H](CC(=O)N[C@H](CO)Cc1ccccc1)C(=O)N[C@H](COC(=O)[C@@H](CC=C)Cc1ccc(F)cc1)Cc1ccccc1,0,-4,.,.,2,.
O=C(NC1CC1)c1ccc(CSCc2cccc(F)c2)o1,0,16,6,-1,99*,8
Cc1nc(C)c(C(=O)OCC(=O)Nc2ccc(C)c(C)c2)s1,.,-11,.,.,.,.
CCn1c(CSc2nccn2C)nc2cc(C(=O)O)ccc21,0,51*,126*,17,98*,115*
COc1ccccc1CNC(=O)COC(=O)c1cccc(-n2cnnn2)c1,0,-10,.,.,.,.
NC(=O)C1=CC2C3C=CC2(O)C(=O)OC3O1 (stereo unspecified),.,-9,.,.,.,.
Nc1nc(-c2ccccc2)c(-c2ccccc2)n1N,0,3,37*,9,4,54
COc1cc2c(cc1OC)CN(C(=O)CSC1=NCCS1)CC2,.,7,.,.,.,.
Cc1ccc(-c2csc(NS(=O)(=O)c3cccc(F)c3)n2)o1,0,-9,.,.,52,.
COc1ccc(C(=O)/C=C/c2ccc(N3CCCCC3)c([N+](=O)[O-])c2)cc1,0,2,81*,-2,2,+
COc1ccccc1OCC(=O)NCCNC(=O)COc1ccccc1OC,0,40*,-4,-7,.,-7
O=C1/C(=C/c2ccc(N3CCCC3)cc2)NC(=S)N1C1CC1,0,118,120,17,97*,126
c1csc(CNc2nc(-c3cccs3)nc3ccccc23)c1,0,7,-2,13,96*,-8
